Inconclusive results are not listed. The source made the active and inactive calls. Unless noted, calls follow the shape of the dose curve; as a rule, active = well fitted curve in the direction sought with a large enough effect; inconclusive = small, poorly fitted or top-dose-only effect, or another doubt; inactive = no such curve, though single readings can be large; an effect the other way counts as inactive or inconclusive.
Experiments:
[1] = test system: NAD(P)H diaphorase (Clostridium kluyveri); experiment: Diaphorse counterscreen qHTS: Assay Interference Panel against the NCATS CANVASS Library (AID 1347362)
In short: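 Counterscreen for coupling-enzyme interference: resorufin fluorescence from resazurin/NADH turnover, read after 5 min at room temperature. Compounds were tested over an 11-point series after 15 min dark preincubation with diaphorase in PBS-Tween.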

[2] = molecular target: Luciferin 4-monooxygenase (Photinus pyralis) (UniProt P08659); experiment: Firefly luciferase counterscreen qHTS: Assay Interference Panel against the NCATS CANVASS Library (AID 1347363)
In short: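 Luminescence inhibition readout: compounds (11-point qHTS) sat 15 min at room temperature with substrate mix (0.013 mM luciferin and ATP), then firefly luciferase was added and signal read 5 min later.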

[3] = KB-3-1 Cancer Cell Toxicity qHTS against the NCATS CANVASS Library (AID 1347366)
In short: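 KB-3-1 cells (500 cells/well) in DMEM + 10% FBS were treated with compounds for 72 hr at 37C, 5% CO2. Viability was read as CellTiter-Glo luminescence after 10 minutes at room temperature.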

[4] = MCF7 Cancer Cell Toxicity qHTS against the NCATS CANVASS Library (AID 1347369)
In short: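 MCF7, 500 cells/well; cpds 11-pt qHTS; 72 hr, 37C/5% CO2; CellTiterGlo ATP luminescence.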

[5] = qHTS for ATAD5 Antagonist screened against the NCATS CANVASS Library (AID 1347370)
In short: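 Compounds (11-point) co-dosed with 10 µM 5-FUrd for 16 h at 37 °C onto HEK293T-ATAD5 luciferase reporter cells. Viability measured by CellTiter-Fluor fluorescence, then ATAD5 reporter signal by luminescence.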

[6] = J3T Cancer Cell Toxicity qHTS against the NCATS CANVASS Library (AID 1347371)
In short: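 Luminescence from CellTiterGlo, reporting cellular ATP, serves as the viability measure after 72 hr compound treatment of J3T canine glioma cells seeded at 500 cells/well.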

[7] = molecular target: Nuclear receptor subfamily 1 group I member 3 (Homo sapiens) (UniProt Q14994); experiment: qHTS for Constitutive Androstane Receptor (CAR) Antagonist screened against the NCATS CANVASS Library (AID 1347372)
In short: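 Antagonist mode: compound added alongside 50 nM CITCO to HepG2-hCAR-CYP2B6 reporter cells, 24hr at 37C. Viability by CellTiter-Fluor fluorescence, then CAR-driven luciferase by ONE-Glo luminescence.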

[8] = molecular target: Nuclear receptor subfamily 1 group I member 3 (Homo sapiens) (UniProt Q14994); experiment: qHTS for Constitutive Androstane Receptor (CAR) Agonist screened against the NCATS CANVASS Library (AID 1347373)
In short: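 Cells were plated and allowed to attach for 4hr, then dosed with compound in an 11-point series alongside 1.5uM PK11195. After 24hr at 37C, viability was measured fluorometrically and CAR-driven CYP2B6 reporter luminescence was recorded.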

[9] = qHTS for Inflammasome Signaling Inhibitors: IL-1-beta AlphaLISA screen against the NCATS CANVASS Library (AID 1347379)
In short: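 Secreted IL-1B from human THP-1 cells quantified by AlphaLISA 16 hr after compound addition (final up to 57.5 uM). A 1 hr compound pretreatment preceded inflammasome activation with 250 ng/mL LPS plus 1.25 mM ATP (final).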

[10] = qHTS for Antimalaria activity screened against the NCATS CANVASS Library (AID 1347380)
In short: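 Compounds are titrated over 11 concentrations onto Dd2 parasite cultures (0.3% parasitemia, 2.5% hematocrit). Growth over 72 h at 37C in low oxygen is measured as SYBR Green DNA fluorescence after lysis.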

[11] = Inflammasome Signaling qHTS Counterscreen: IL-1-beta AlphaLISA counterscreen against the NCATS CANVASS Library (AID 1347381)
In short: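 Purified IL-1-beta (4 pg/well) + compound, 11-pt conc. series; acceptor beads 6 ug/mL + biotin-Ab 0.6 nM final, 1 h RT; SA-donor 24 ug/ml final, 30 min dark RT; read ex 680/em 615.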

[12] = Cytotoxicity qHTS for assessment of Hepg2 cells membrane integrity screened against the NCATS CANVASS Library (AID 1347387)
In short: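 Cells were seeded at 2000 per well and left overnight to attach. Compounds were pin-transferred to give 0.59 nM - 46 uM in an 11-point series and incubated 5 hr at 37C. CytoTox-ONE reagent was added and, after 10 min at room temperature, fluorescence (ex 560, em 590 nm) was read.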

[13] = qHTS for Activators of p53 Stress Response Pathway screened against the NCATS CANVASS Library (AID 1347388)
In short: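 Beta-lactamase reporter driven by p53 response elements in HCT-116 cells, read as the 460 nm/530 nm emission ratio after CCF4 loading, following 16 h of exposure to an 11-point series. Cell viability was measured in the same wells by CellTiter-Glo luminescence.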

[14] = qHTS assay for small molecule disruptors of mitochondrial membrane potential screened against the NCATS CANVASS Library (AID 1347389)
In short: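 Mitochondrial depolarization in HepG2 cells is scored as a falling aggregate-to-monomer fluorescence ratio after 1 hr compound exposure and 30 min staining with Mito-MPS dye at 37C, each compound tested as an 11-point titration.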

[15] = qHTS for activators of Nrf2/ARE signaling pathway screened against the NCATS CANVASS Library (AID 1347391)
In short: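 Beta-lactamase reporter signal, read as 460 and 530 nm emission under 405 nm excitation after 2 h CCF4 loading, reflected ARE activation in HepG2 cells treated 16 h with an 11-point series.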

[16] = qHTS for activators of dead-cell proteases activity screened against the NCATS CANVASS Library (AID 1347392)
In short: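 Luminescent dead-cell protease readout (AAF-aminoluciferin, 15 min, room temperature) after 5 h compound treatment of HepG2 cells (2000/well, pre-attached 18 h). Eleven concentrations.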

[17] = Vero-766 cells viability qHTS against the NCATS CANVASS Library: Counterscreen for Zika virus inhibition assay (AID 1347394)
In short: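 Uninfected Vero 766 (African green monkey) cells, 1000/well, attached overnight, then exposed 72 h at 37C to compounds (11-point qHTS). Viability read by CellTiter-Glo luminescence; media-only wells served as 100% inhibition.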

[18] = qHTS for inhibitors of Wild type Zika virus screened against the NCATS CANVASS Library (AID 1347396)
In short: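 Vero 766 cells, 1000/well, o/n attach; cpds pin-transferred (11-pt qHTS); WT Zika added; 72 h, 37C, 5% CO2; CellTiter Glo lumi. Uninfected + vehicle = 100% inhibition.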

[19] = molecular target: Cytochrome P450 3A4 (Homo sapiens) (UniProt P08684); experiment: qHTS Assay for Activators of Cytochrome P450 3A4 (AID 885)
In short: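 CYP3A4 activity: Luciferin-PPXE O-dealkylation, 25uM substrate, 200mM KPO4, RT throughout. Read-out is luciferase luminescence; higher values reflect activation.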

[20] = molecular target: Estrogen receptor (Homo sapiens) (UniProt P03372); experiment: qHTS assay for small molecule antagonists of estrogen receptor alpha signaling (AID 588513; active = well fitted curve in the direction sought with a large enough effect in the signal ratio, with a control signal flat, not every such curve was filed as active; the % refers to the signal ratio)
In short: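 ER-alpha-UAS-bla GripTite HEK 293 cells in medium with 2% charcoal/dextran-treated FBS were preincubated 4 h at 37 C, dosed with compound (1:2 titration), stimulated with 0.5nM 17-beta-estradiol for 18 h, then read by CCF4 beta-lactamase fluorescence.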

Measured: Potency

Nuclear receptor subfamily 1 group I member 3 (Homo sapiens), sequence (Q14994 whole entry, looked up): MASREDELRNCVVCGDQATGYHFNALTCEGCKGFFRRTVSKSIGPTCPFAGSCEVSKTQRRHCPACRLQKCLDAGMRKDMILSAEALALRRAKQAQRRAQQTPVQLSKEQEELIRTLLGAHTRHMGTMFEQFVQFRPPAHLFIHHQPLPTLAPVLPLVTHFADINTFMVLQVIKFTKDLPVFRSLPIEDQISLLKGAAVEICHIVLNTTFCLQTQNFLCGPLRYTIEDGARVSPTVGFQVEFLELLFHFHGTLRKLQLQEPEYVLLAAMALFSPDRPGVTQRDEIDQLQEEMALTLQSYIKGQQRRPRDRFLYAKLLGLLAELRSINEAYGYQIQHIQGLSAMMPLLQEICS
Estrogen receptor (Homo sapiens), sequence (P03372 whole entry, looked up): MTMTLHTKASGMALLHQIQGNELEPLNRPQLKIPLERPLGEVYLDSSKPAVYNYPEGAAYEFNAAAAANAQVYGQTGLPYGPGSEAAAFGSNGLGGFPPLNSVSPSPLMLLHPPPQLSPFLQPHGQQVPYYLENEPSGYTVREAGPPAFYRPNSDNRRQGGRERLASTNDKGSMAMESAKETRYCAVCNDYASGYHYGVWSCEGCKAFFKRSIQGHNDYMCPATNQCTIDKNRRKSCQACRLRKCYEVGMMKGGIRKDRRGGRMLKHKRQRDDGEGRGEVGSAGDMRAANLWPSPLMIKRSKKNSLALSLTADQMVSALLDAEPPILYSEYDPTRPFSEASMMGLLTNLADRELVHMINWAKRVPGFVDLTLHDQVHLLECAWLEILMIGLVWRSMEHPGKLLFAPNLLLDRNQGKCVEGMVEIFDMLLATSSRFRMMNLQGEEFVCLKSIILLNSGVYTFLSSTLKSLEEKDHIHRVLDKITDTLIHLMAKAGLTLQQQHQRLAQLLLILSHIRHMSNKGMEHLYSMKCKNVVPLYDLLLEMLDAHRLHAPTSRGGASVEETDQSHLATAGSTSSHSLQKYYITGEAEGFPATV
Cytochrome P450 3A4 (Homo sapiens), sequence (P08684 whole entry, looked up): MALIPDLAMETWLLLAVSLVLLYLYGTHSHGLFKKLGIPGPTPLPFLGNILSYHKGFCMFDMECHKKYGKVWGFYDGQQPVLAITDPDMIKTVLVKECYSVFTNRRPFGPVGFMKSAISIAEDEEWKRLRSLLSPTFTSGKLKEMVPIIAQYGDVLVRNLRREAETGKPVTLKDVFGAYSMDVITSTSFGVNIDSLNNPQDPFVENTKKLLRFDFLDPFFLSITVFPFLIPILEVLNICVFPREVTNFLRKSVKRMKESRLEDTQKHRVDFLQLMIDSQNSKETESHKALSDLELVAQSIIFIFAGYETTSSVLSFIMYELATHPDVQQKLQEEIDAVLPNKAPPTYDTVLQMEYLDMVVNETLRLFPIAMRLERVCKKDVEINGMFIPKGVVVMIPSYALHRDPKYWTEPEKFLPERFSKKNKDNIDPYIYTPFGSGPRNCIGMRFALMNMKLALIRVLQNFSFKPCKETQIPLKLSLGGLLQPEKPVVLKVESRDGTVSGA
Luciferin 4-monooxygenase (Photinus pyralis), sequence (P08659 whole entry, looked up): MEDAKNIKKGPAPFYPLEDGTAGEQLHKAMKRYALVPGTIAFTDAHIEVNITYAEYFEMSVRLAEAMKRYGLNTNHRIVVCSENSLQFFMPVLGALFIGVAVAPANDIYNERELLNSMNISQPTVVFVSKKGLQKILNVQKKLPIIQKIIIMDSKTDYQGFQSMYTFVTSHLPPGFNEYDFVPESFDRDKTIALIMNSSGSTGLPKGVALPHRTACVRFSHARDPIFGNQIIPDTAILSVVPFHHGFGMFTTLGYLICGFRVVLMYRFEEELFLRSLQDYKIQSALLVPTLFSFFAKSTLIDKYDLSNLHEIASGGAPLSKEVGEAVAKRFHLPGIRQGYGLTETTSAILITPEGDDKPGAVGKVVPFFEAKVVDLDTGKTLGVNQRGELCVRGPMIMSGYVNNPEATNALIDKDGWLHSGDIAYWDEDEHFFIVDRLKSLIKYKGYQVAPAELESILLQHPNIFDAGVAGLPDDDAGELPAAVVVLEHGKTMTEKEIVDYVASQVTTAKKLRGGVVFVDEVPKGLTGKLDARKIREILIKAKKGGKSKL

CN(C)Cc1c[nH]c2ccccc12
inactive: [1] | [2] | [3] | [4] | [5] | [6] | [7] | [8] | [9] | [10] | [11] | [12] | [13] | [14] | [15] | [16] | [17] | [18]

NCCc1ccccc1
inactive: [1] | [2] | [3] | [4] | [5] | [6] | [7] | [8] | [9] | [10] | [11] | [12] | [13] | [14] | [15] | [16] | [17] | [18]

C[N+](C)(C)CCO
inactive: [19]

CCCOc1ccc2[nH]cc(C3=CCNCC3)c2n1
inactive: [19]

Cc1ccccc1O
inactive: [20]

CC(=O)[C@H]1CC[C@H]2[C@@H]3CCC4=CC(=O)CC[C@]4(C)[C@H]3CC[C@]12C
inactive: [20]
